# In PubChem BioAssay (EPA / NIEHS):
# The source made the active and inactive calls. The calls were made as follows: active = hit-call score of the fitted dose curve at least 0.9, where 1 is the maximum; inactive = score below 0.9.
# Read-out: Interleukin-8 (IL8), CXCL8 (gene 3576)
# Assay: BSK_MyoF_IL8: BioMAP Diversity Plus: MyoF Assay for Interleukin-8 (IL8) Biomarker Activity (AID 2284261)
# Conditions: primary human lung fibroblasts
# Method: BSK_MyoF is a cell-based, multiplexed-readout assay that uses lung fibroblasts, […], with measurements taken at 24 hours after chemical dosing in a microplate: 96-well plate.BSK_MyoF_IL8 is an assay component measured in the BSK_MyoF assay. It measures IL-8 antibody related to regulation of gene expression using ELISA technology.Data from the assay component BSK_MyoF_IL8 was analyzed at the endpoint, BSK_MyoF_IL8, in the positive analysis fitting direction relative to DMSO as the negative control and baseline of activity. Using a type of binding reporter, gain or loss-of-signal activity can be used to understand protein changes. To generalize the intended target to other relatable targets, this assay endpoint is annotated to the 'cytokine' intended target family, where the subfamily is 'interleukins'.
# The levels of cell surface (or secreted, indicated by the prefix "s") biomarker endpoints were measured by ELISA. Overt cytotoxicity to cells in confluent adherent cultures (all systems other than the BT system) was assessed by measuring total protein levels using sulforhodamine B (SRB) staining in parallel cultures at the time of biomarker measurements, indicated as SRB endpoints. For proliferation assays for adherent cell types, individual cell types are cultured at sub-confluence and relative cell numbers quantified by SRB staining at time points optimized for each system (48 h: 3C and CASM3C systems; 72 h: BT and HDF3CGF systems; 96 h: SAg system). SRB was performed by staining cells with 0.1% SRB after fixation with 10% TCA and reading wells at 560 nm.Viability and proliferation of PBMC (T cells) was quantified by Alamar Blue reduction for the SAg and BT systems. For PBMC viability (referred to as PBMC Cytotoxicity within the assay endpoint names), cells were plated (75,000/well in a 96-well plate) and then chemical samples added for 1 h before addition of activators, SEB and TSST-1 (20 ng/mL final concentration each). Cells were incubated for 90 h. Then, Alamar Blue (20 uL/well) (Invitrogen, Cat DAL1100) was added for 6 h, and the plates were read with a fluorescence microplate reader at 546/580 nm (excitation/emission). For PBMC proliferation, cells were plated and activated as above but incubated for only 16 h prior to addition of Alamar Blue. Plates were read after 6 h.
SMILES,outcome,AC50
O=S(=O)(C(Cl)(Cl)Cl)C(Cl)(Cl)Cl,inactive,
[Cl][Sn]([c]1ccccc1)([c]1ccccc1)[c]1ccccc1,inactive,
Cc1cc(Cl)ccc1OC(C)C(=O)O (stereo not given),inactive,
CCOC(=O)C(SP(=S)(OC)OC)c1ccccc1 (stereo not given),inactive,
CC(C=O)Cc1ccc2c(c1)OCO2 (stereo not given),inactive,
O=[N+]([O-])c1ccc(Nc2ccccc2)cc1,inactive,
Cc1ccc2nc3sc(=O)sc3nc2c1,,3.31 µM (active)
NC(=O)CCl,inactive,
O=c1oc2ccccc2c(O)c1C(CC(O)c1ccc(-c2ccc(Br)cc2)cc1)c1ccccc1 (stereo not given),,19.1 µM (active)
CCN(CC)C(=O)C(Cl)=C(C)OP(=O)(OC)OC,inactive,
Nc1ccc(N)cc1,inactive,
Nc1c(Oc2ccccc2)cc(O)c2c1C(=O)c1ccccc1C2=O,,10 µM (active)
CC(C)N(C(=O)CCl)c1ccccc1,,20 µM (active)
CCOP(=S)(OCC)SCS(=O)(=O)C(C)(C)C,inactive,
CCCCCCCCCCCCN(C)C,inactive,
CCOP(=O)(OCC)OC(=CCl)c1ccc(Cl)cc1Cl,inactive,
Oc1cccc(-c2ccccc2)c1,inactive,
C#CCOC(=O)/C=C(C)/C=C/CC(C)CCCC(C)C (stereo not given),,4.33 µM (active)
CC(C)(COCC1CO1)COCC1CO1 (stereo not given),inactive,
CCC(C)(C#N)N=NC(C)(C#N)CC (stereo not given),inactive,

SMILES,outcome,AC50
O=C1C=CC(=O)c2ccccc21,inactive,
OC(Cc1ccccc1Cl)(Cn1cncn1)C1(Cl)CC1 (stereo not given),inactive,
Oc1c(Br)cc(Br)cc1Br,,13.9 µM (active)
O=C(CCl)NCO,,3.97 µM (active)
OC(Cc1ccccc1Cl)(Cn1[nH]cnc1=S)C1(Cl)CC1 (stereo not given),,12.3 µM (active)
CC(C)=CC1C(C(=O)OCc2cccc(Oc3ccccc3)c2)C1(C)C (stereo not given),inactive,
Cc1ccc(OP(=O)(Oc2ccc(C)cc2C)Oc2ccc(C)cc2C)c(C)c1,inactive,
Cc1ccccc1OP(=O)(Oc1ccccc1)Oc1ccccc1,,0.731 µM (active)
COCC(=O)N(c1c(C)cccc1C)[C@H](C)C(=O)OC,inactive,
Oc1ccc(Cc2ccc(O)cc2)cc1,inactive,
CCOP(=O)(OCC)SCCSCC,inactive,
c1ccc(-c2cccc(-c3ccccc3)c2)cc1,,20 µM (active)
Cc1cc(Cl)ccc1N,inactive,
CC1(C)[C@H](C(=O)O[C@H](C#N)c2cccc(Oc3ccccc3)c2)[C@@H]1/C=C(\Cl)C(F)(F)F,inactive,
CCOC(=O)CC(=O)CCl,inactive,
c1ccc2sc(SNC3CCCCC3)nc2c1,,6.46 µM (active)
C=CC(Cl)CCl (stereo not given),inactive,
O=[N+]([O-])c1cccc2ccccc12,inactive,
N#CCCC(Br)(C#N)CBr (stereo not given),inactive,
O=S(=O)(c1ccc(Cl)cc1)c1cc(Cl)c(Cl)cc1Cl,inactive,
